Molecules are shown by their SMILES. Hit rate of the full screen: of about 190,000 compounds, about 4,100 (2.2%) were called active. The entries come from a sample that favours actives as a whole. Unmarked numbers belong to inactive results.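 How the source made its calls: active means thallium flux slope and its plate-corrected score both differing from the plate sample mean at a set confidence after two filtering rounds, in either direction; inactive means the rest.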

For the test, the target named is Solute carrier family 12 member 5 (Homo sapiens) (UniProt Q9H2X9). The test is described as follows: KCC2 cotransporter modulators, thallium flux, primary screen, cell-based, HEK293 KCC2, FluoZin-2 fluorescence, MLSMR (AID 1456).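 On B-score of Tl+ flux slope (higher = more flux/activation; lower = inhibition): slope of fluorescence scaled to starting intensity during 10 to 20 s after thallium.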 The note with it: KCC2 cells, thallium flux FluoZin-2 fluorescence; at 10 µM.
Sequence of Solute carrier family 12 member 5 (Homo sapiens) (Q9H2X9 whole entry, looked up): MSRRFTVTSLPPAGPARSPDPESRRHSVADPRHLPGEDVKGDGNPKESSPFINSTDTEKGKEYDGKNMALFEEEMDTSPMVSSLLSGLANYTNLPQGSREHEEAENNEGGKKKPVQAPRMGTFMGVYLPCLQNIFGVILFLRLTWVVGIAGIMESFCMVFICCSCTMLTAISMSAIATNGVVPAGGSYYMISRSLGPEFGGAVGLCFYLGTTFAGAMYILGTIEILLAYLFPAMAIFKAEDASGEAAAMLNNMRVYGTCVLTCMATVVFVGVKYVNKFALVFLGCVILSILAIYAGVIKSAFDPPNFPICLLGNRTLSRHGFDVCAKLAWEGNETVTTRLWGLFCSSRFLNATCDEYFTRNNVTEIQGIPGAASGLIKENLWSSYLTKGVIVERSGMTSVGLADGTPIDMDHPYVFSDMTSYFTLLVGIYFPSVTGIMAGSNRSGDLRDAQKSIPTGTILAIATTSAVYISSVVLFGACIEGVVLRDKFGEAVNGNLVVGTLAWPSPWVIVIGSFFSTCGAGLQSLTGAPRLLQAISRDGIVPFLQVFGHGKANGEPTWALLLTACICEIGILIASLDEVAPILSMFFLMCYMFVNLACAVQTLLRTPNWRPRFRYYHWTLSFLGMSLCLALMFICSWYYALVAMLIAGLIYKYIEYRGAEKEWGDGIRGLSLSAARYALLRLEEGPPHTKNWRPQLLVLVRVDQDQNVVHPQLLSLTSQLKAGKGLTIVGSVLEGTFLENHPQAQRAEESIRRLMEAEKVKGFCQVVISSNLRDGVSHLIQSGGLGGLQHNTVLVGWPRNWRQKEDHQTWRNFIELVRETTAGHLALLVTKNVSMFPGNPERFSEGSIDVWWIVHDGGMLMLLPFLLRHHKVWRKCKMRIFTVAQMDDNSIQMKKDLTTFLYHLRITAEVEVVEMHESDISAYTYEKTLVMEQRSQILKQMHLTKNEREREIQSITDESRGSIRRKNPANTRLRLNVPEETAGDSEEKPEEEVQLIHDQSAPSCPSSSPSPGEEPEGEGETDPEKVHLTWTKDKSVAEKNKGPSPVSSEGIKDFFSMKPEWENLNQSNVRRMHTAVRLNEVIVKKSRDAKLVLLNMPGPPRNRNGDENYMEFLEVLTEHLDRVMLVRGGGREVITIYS
For the compound `CCn1c(=O)cc(OCC(=O)NCCCN2CCN(c3cccc(Cl)c3)CC2)c2ccccc21`, the B-score of Tl+ flux slope (higher = more flux/activation; lower = inhibition) was -4.58.

`Cn1c(SCC(=O)N2CCOCC2)nnc1-c1ccc2ncccc2c1`: the B-score of Tl+ flux slope (higher = more flux/activation; lower = inhibition) is -0.0283.

Consider `COc1ccc(Cl)cc1C(=O)NNC(=S)NC(=O)/C=C/c1ccco1`, for which the B-score of Tl+ flux slope (higher = more flux/activation; lower = inhibition) was 28.5 (active).

With `CCOC(=O)C(=O)C1C(=O)Nc2ccccc21` (stereo unspecified), the B-score of Tl+ flux slope (higher = more flux/activation; lower = inhibition) result is “inactive”.

Turning to `O=C(COc1ccccc1[N+](=O)[O-])N/N=C/c1ccc[nH]1`, the B-score of Tl+ flux slope (higher = more flux/activation; lower = inhibition) was 1.37.

Turning to `Cc1ccc(Cl)c(OCC(=O)NN2CCN(C)CC2)c1`, the B-score of Tl+ flux slope (higher = more flux/activation; lower = inhibition) is 0.242.

On to `COc1cccc(Nc2nc(N)c([N+](=O)[O-])c(NCc3ccco3)n2)c1`, for which the B-score of Tl+ flux slope (higher = more flux/activation; lower = inhibition) is -0.0593.

`CCOC(=O)C(C)n1cnc2sc(C)c(C)c2c1=O` (stereo unspecified): the B-score of Tl+ flux slope (higher = more flux/activation; lower = inhibition) is 0.498.

As for `COc1ccc(CN2CCNC(=O)C2CC(=O)N(C)Cc2ccccn2)cc1OC` (stereo unspecified), the B-score of Tl+ flux slope (higher = more flux/activation; lower = inhibition) is -0.00917.

`CCCc1nc2c(C)cc(-c3nc4ccccc4n3C)cc2n1Cc1ccc(-c2ccccc2C(=O)O)cc1`: the B-score of Tl+ flux slope (higher = more flux/activation; lower = inhibition) was -4.55 (active).

In the case of `COC(=O)Cn1c(O)c(N=NC(=O)OC)c2ccccc21`, the B-score of Tl+ flux slope (higher = more flux/activation; lower = inhibition) was 1.85.

Consider `NC(=O)NC(=O)CSc1nc2cc([N+](=O)[O-])ccc2n1-c1cccc(C(F)(F)F)c1`, for which the B-score of Tl+ flux slope (higher = more flux/activation; lower = inhibition) was 6.95 (active).

`Brc1ccc(-c2n(-c3ccccn3)c3ccccc3[n+]2-c2ccccn2)cc1`: the B-score of Tl+ flux slope (higher = more flux/activation; lower = inhibition) is 1.55.

In the case of `CCN(CC)CCCN=C(N)N`, the B-score of Tl+ flux slope (higher = more flux/activation; lower = inhibition) is 0.285.

In the case of `Cn1c(C(=O)NCCCN2CCN(c3cccc(Cl)c3)CC2)cc2c(=O)n(C)c3ccccc3c21`, the B-score of Tl+ flux slope (higher = more flux/activation; lower = inhibition) is 0.0429.

As for `Cc1ccc(Cl)cc1-c1ccc(/C=N/n2cnnc2)o1`, the B-score of Tl+ flux slope (higher = more flux/activation; lower = inhibition) is 0.473.

In the case of `CCOC(=O)c1cc(C#N)c(N2CCCCC2)nc1-c1ccccc1`, the B-score of Tl+ flux slope (higher = more flux/activation; lower = inhibition) was 0.496.

For the compound `COc1ccc(C2CC(c3ccc(Cl)cc3Cl)Nc3nc(N)nn32)cc1OC` (stereo unspecified), the B-score of Tl+ flux slope (higher = more flux/activation; lower = inhibition) is 1.07.

With `COc1cc2[nH]c(=S)n(Cc3ccc(F)cc3)c(=O)c2cc1OC`, the B-score of Tl+ flux slope (higher = more flux/activation; lower = inhibition) is 0.913.

On to `COc1cc(CN2CCN(Cc3ccc(C)cc3)CC2)c([N+](=O)[O-])cc1OC`, for which the B-score of Tl+ flux slope (higher = more flux/activation; lower = inhibition) is -0.767.

As to `O=C(COc1ccccc1)N1CCc2ccccc2C1`, the B-score of Tl+ flux slope (higher = more flux/activation; lower = inhibition) was 0.0757.

Consider `Cc1nc2ccccc2n1CC(=O)N/N=C/c1cccnc1`, for which the B-score of Tl+ flux slope (higher = more flux/activation; lower = inhibition) is 0.307.

With `CC(C)c1cc(CN2CCOCC2)cc(C(C)C)c1O`, the B-score of Tl+ flux slope (higher = more flux/activation; lower = inhibition) was -0.911.

As to `Cn1c(CCCOc2ccc(Cl)cc2Cl)n[nH]c1=S`, the B-score of Tl+ flux slope (higher = more flux/activation; lower = inhibition) is -7.28 (active).

Take `c1ccc2c(c1)OCC(c1nn3cnnc3s1)O2` (stereo unspecified): the B-score of Tl+ flux slope (higher = more flux/activation; lower = inhibition) is -0.604.

Turning to `CCc1nc2sc3c(Cl)ncnc3c2c2c1CCCC2`, the B-score of Tl+ flux slope (higher = more flux/activation; lower = inhibition) is 1.2.

In the case of `Fc1ccc(Nc2nnns2)cc1`, the B-score of Tl+ flux slope (higher = more flux/activation; lower = inhibition) was -0.138.

`O=C(CCCN1C(=O)/C(=C\c2ccccc2)SC1=S)Nc1ccccc1O`: the B-score of Tl+ flux slope (higher = more flux/activation; lower = inhibition) is 0.281.

On to `O=C(NCCCn1ccnc1)C(=O)NCC1OCCN1S(=O)(=O)c1cc(F)ccc1F` (stereo unspecified), for which the B-score of Tl+ flux slope (higher = more flux/activation; lower = inhibition) is -0.0662.

Consider `NCC(=O)c1cccc2ccc[n+]([O-])c12`, for which the B-score of Tl+ flux slope (higher = more flux/activation; lower = inhibition) is 1.34.

Consider `Cc1ccc(N2C(=O)C(CC(=O)Nc3cccc(F)c3)N(CCc3ccncc3)C2=O)cc1` (stereo unspecified), for which the B-score of Tl+ flux slope (higher = more flux/activation; lower = inhibition) is 1.48.

As to `Cc1cc([N+](=O)[O-])nn1Cc1ccc(F)cc1`, the B-score of Tl+ flux slope (higher = more flux/activation; lower = inhibition) was -0.826.

Take `COc1ccc(Cn2c(O)c(/C=C3/C=CC=N3)c(=O)[nH]c2=O)cc1`: the B-score of Tl+ flux slope (higher = more flux/activation; lower = inhibition) is -0.723.

With `COc1ccccc1/C=C/C=N/n1c(-c2ccc(Cl)cc2Cl)n[nH]c1=S`, the B-score of Tl+ flux slope (higher = more flux/activation; lower = inhibition) is 11.5 (active).

For `Cc1cc(C)n(-c2nc(SCC(=O)N3CCCC3)c3c4c(sc3n2)CCCC4)n1`, the B-score of Tl+ flux slope (higher = more flux/activation; lower = inhibition) was 0.509.

Turning to `CN=C1C=C/C(=N/N=c2\ccn(O)cc2C)C=C1C`, the B-score of Tl+ flux slope (higher = more flux/activation; lower = inhibition) is 0.0998.

For the compound `Cc1cccc(N=Nc2c(C)[nH]n(-c3ccccc3)c2=O)c1`, the B-score of Tl+ flux slope (higher = more flux/activation; lower = inhibition) is 0.0317.

In the case of `O=S(=O)(c1ccc(F)cc1)N1CCN(C(=S)NC2CCCC2)CC1`, the B-score of Tl+ flux slope (higher = more flux/activation; lower = inhibition) was -0.0466.

`CCc1cc(-c2n[nH]c(=S)n2CC(C)C)cs1`: the B-score of Tl+ flux slope (higher = more flux/activation; lower = inhibition) is 8.35 (active).

In the case of `CCn1c(=O)cc(O)c2ccccc21`, the B-score of Tl+ flux slope (higher = more flux/activation; lower = inhibition) is 0.265.

As for `CCOC(=O)c1c(C)[nH]c(C)c1C(=O)CSc1nc(N)cc(N)n1`, the B-score of Tl+ flux slope (higher = more flux/activation; lower = inhibition) was 6.26 (active).

For the compound `Cc1ccc(N=Cc2c(O)n(-c3nccs3)c(=O)c3ccccc23)c(C)c1`, the B-score of Tl+ flux slope (higher = more flux/activation; lower = inhibition) is -6.91 (active).

As for `Cc1ccccc1Nc1c(-c2ccccc2)nc2ncccn12`, the B-score of Tl+ flux slope (higher = more flux/activation; lower = inhibition) is -0.0089.

Consider `CCOc1cc2[nH]c(=O)n(CCC(=O)NCc3ccc(OC)cc3)c(=O)c2cc1OCC`, for which the B-score of Tl+ flux slope (higher = more flux/activation; lower = inhibition) was 0.0101.

For `COc1cccc(NC(=S)NC(=O)c2c(Cl)c(C)nn2C)c1`, the B-score of Tl+ flux slope (higher = more flux/activation; lower = inhibition) is 39.2 (active).

Regarding `O=C(Cc1c(F)cccc1Cl)Nc1ncc([N+](=O)[O-])s1`, the B-score of Tl+ flux slope (higher = more flux/activation; lower = inhibition) was -1.12.

Take `O=C(c1cn(-c2ccccc2)nc1-c1cc2ccccc2oc1=O)N1CCOCC1`: the B-score of Tl+ flux slope (higher = more flux/activation; lower = inhibition) was -0.172.

For `COCCN1C2=C(COC(C)(C)C2)C(=S)NC1c1ccccc1` (stereo unspecified), the B-score of Tl+ flux slope (higher = more flux/activation; lower = inhibition) was -0.146.

As for `CC1=NNC(=O)C1CCC(=O)N/N=C(\C)c1ccc(Cl)cc1` (stereo unspecified), the B-score of Tl+ flux slope (higher = more flux/activation; lower = inhibition) was -0.012.

`O=S(=O)(c1cccc(S(=O)(=O)N2CCC(n3nnc4ccccc43)CC2)c1)N1CCCCC1`: the B-score of Tl+ flux slope (higher = more flux/activation; lower = inhibition) was -6.25 (active).

Regarding `CCNC(=S)N1CCN(C(=O)c2ccco2)CC1`, the B-score of Tl+ flux slope (higher = more flux/activation; lower = inhibition) was 0.133.

(Values after PubChem BioAssay AID1456 (Vanderbilt High Throughput Screening Facility, 2008).)
